Data taken from PubChem BioAssay (Tox21).
Results filed as inconclusive are left out. Activity calls are given as the source filed them. Unless noted, calls come from the whole dose curve; as a rule, active = well fitted curve in the direction sought with a large enough effect in the repeat runs; inconclusive = weak or mixed curves; inactive = no such curve, though single readings can be large; an effect the other way counts as inactive or inconclusive.

Tests used:
[1] = qHTS RealTime-Glo MT Cell Viability Assay in HEK293 cells - 24 hour (AID 1224886); note: top concentration of the series differs between compounds; nearly all actives have a fitted effect of over 50% in size
How it was run: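 HEK293 cells were seeded at 600 cells/well together with NanoLuc luciferase and cell-permeant prosubstrate, preincubated 5 h at 37 C/5% CO2, then given compound in DMSO by pintool. Luminescence from viable-cell prosubstrate reduction was read repeatedly over 40 h.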

[2] = qHTS RealTime-Glo MT Cell Viability Assay in HEK293 cells - 8 hour (AID 1224887); note: top concentration of the series differs between compounds; nearly all actives have a fitted effect of over 50% in size
How it was run: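 600 cells/well were plated with the nonlytic NanoLuc/prosubstrate reagent, pre-incubated 5 h, then given 23 nL of compound in DMSO. Incubation at 37 C for 40 h, with luminescence from viable-cell-reduced substrate read repeatedly from 0 h.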

[3] = A CellTox Green Cytotoxicity Assay to monitor cytotoxicity in HEK293 cells - 16 hour (AID 1224888); note: nearly all actives have a fitted effect of over 35% in size
How it was run: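 HEK293 cells, 600/well, were preincubated 5 hours and then exposed to compounds at 37 C for up to 40 hours. A cell-impermeant cyanine dye staining dead-cell DNA was read by fluorescence at 0, 8, 16, 24, 32 and 40 h time points.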

[4] = qHTS RealTime-Glo MT Cell Viability Assay in HepG2 cells - 0 hour (AID 1224889); note: nearly all actives have a fitted effect of over 50% in size
How it was run: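 HepG2 cells were seeded at 600 cells/well together with NanoLuc luciferase and a cell-permeant prosubstrate, preincubated 5 h at 37 C/5% CO2, then pin-dosed with compounds in DMSO. Nonlytic luminescence from viable cells was read at each time point.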

[5] = A CellTox Green Cytotoxicity Assay to monitor cytotoxicity in HepG2 cells - 8 hour (AID 1224890); note: nearly all actives have a fitted effect of over 45% in size
How it was run: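 HepG2 cells, 600/well, preincubated 5 h with CellTox Green dye, then exposed to Tox21 compounds in DMSO at 37 C for up to 40 h. Dead-cell DNA fluorescence read at the indicated time point.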

[6] = qHTS assay to identify small molecule antagonists of the estrogen receptor alpha (ER-alpha) signaling pathway using the BG1 cell line in the presence of 0.1 nM 17-beta-estradiol - cell viability counter screen (AID 1259241); note: nearly all actives have a fitted effect of over 40% in size
How it was run: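 The cell line endogenously expresses full-length ER-alpha and carries four EREs driving luciferase. Cells are cultured 5 days hormone-free, treated 22 hr with compounds and 0.1 nM estradiol, then viability is read by fluorescence.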

[7] = qHTS assay to identify small molecule antagonists of the androgen receptor (AR) signaling pathway using the MDA cell line in the presence of 0.5 nM R1881 - cell viability counter screen (AID 1259242); note: nearly all actives have a fitted effect of over 45% in size
How it was run: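 MDA-kb2 cells (MMTV-luciferase, AR/GR responsive) were treated with compounds plus 0.5 nM R1881 (final) for 16 hr at 37C, 0% CO2. Viability was then read in the same wells as live-cell protease fluorescence (CellTiter-Fluor, 30 min).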

[8] = target: Androgen receptor (Homo sapiens) (UniProt P10275); assay: qHTS assay to identify small molecule antagonists of the androgen receptor (AR) signaling pathway using the MDA cell line in the presence of 0.5 nM R1881 (AID 1259243); note: nearly all actives have a fitted effect of over 50% in size
Sequence of Androgen receptor (Homo sapiens) (P10275 whole entry, looked up): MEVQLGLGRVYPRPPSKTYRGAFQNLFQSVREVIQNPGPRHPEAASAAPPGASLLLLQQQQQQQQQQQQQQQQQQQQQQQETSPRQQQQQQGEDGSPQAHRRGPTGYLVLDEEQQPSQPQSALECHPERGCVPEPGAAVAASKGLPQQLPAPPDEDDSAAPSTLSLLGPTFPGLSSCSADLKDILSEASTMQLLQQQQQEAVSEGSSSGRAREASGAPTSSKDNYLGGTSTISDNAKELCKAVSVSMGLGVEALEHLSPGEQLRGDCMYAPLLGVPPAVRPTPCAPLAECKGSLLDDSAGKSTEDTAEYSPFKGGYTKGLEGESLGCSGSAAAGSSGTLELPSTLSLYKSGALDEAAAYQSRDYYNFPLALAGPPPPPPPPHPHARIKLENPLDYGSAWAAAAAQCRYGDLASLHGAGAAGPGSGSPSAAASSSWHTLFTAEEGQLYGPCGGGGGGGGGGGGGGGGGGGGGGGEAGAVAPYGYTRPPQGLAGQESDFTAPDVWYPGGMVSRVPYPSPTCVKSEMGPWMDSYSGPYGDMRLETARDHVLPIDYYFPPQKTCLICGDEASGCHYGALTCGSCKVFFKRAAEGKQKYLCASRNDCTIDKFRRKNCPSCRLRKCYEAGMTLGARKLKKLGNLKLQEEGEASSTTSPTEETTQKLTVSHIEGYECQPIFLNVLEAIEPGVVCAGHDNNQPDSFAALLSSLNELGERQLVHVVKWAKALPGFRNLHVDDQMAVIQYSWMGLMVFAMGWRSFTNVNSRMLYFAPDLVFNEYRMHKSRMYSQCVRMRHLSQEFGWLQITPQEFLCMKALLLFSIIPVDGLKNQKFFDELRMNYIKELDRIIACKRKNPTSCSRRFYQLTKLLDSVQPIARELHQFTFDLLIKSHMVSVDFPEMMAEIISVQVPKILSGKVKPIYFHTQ
How it was run: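 MDA-kb2 cells (MMTV-luciferase, responsive to AR and GR) at 3,000/well, rested 5 h at 37C, 0% CO2, then given compounds plus 0.5 nM R1881 (final) for 16 hr. Luciferase read with ONE-Glo after 30 min at room temperature.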

[9] = target: Estrogen receptor (Homo sapiens) (UniProt P03372); assay: qHTS assay to identify small molecule antagonists of the estrogen receptor alpha (ER-alpha) signaling pathway using the BG1 cell line in the presence of 0.1 nM 17-beta-estradiol (AID 1259244); note: nearly all actives have a fitted effect of over 50% in size
Sequence of Estrogen receptor (Homo sapiens) (P03372 whole entry, looked up): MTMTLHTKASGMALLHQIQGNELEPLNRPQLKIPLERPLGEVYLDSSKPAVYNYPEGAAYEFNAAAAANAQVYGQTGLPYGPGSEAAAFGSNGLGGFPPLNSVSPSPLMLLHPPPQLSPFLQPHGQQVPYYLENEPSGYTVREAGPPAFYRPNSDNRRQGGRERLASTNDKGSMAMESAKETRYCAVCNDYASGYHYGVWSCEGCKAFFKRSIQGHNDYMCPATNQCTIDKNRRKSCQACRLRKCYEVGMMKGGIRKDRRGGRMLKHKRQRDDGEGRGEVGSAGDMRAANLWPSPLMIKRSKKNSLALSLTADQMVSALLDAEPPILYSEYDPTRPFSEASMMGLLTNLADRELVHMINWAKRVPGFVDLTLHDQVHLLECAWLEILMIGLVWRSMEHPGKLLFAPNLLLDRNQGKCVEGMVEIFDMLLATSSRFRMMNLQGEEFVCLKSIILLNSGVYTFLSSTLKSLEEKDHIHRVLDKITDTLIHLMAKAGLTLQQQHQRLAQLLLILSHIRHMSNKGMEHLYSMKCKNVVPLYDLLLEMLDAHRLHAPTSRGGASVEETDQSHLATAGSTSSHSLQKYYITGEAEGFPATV
How it was run: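 VM7Luc4E2 cells (endogenous full-length ER-alpha, 4×ERE-luciferase), kept 5 days in phenol red-free, charcoal-stripped FBS medium; 4,000 cells/well. Compounds added with 0.1 nM (final) 17beta-estradiol, 22 hr at 37C; luminescence read with ONE-Glo after 30 min.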

[10] = qHTS assay to identify small molecule agonists of the sonic hedgehog signaling (Shh) pathway - cell viability counter screen (AID 1259366); note: nearly all actives have a fitted effect of over 50% in size
How it was run: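 Viability measured fluorometrically (CellTiter-Fluor, 1hr, 37C) in 3T3 Gli1-Luc reporter cells after 23hr compound exposure within a 24hr incubation at 37C/5% CO2.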

[11] = qHTS assay to identify small molecule antagonists of the sonic hedgehog signaling (Shh) pathway - cell viability counter screen (AID 1259367); note: nearly all actives have a fitted effect of over 55% in size
How it was run: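 NIH/3T3-derived Gli1-Luc reporter cells (2,000 per well) rested 4 hr at 37 C, then received DMSO compounds plus conditioned medium. After 23 hr of treatment, CellTiter-Fluor was added for 1 hr at 37C and fluorescence read.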

[12] = qHTS assay to identify small molecule agonists of the sonic hedgehog signaling (Shh) pathway (AID 1259368; calls by dose curve;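 note: NIH/3T3-derived 3T3Gli1-Luc cells carrying a stable Gli1-driven firefly luciferase reporter; series mostly up to about 92 µM; nearly all actives have a fitted effect of over 15% in size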)
How it was run: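 NIH/3T3-derived 3T3Gli1-Luc cells with stably integrated Gli1-driven firefly luciferase, 2,000 cells/well, compounds added after 4 hr. Incubated 24 hr at 37C, 5% CO2; luminescence read after 30 min with luciferase reagent at room temperature.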

[13] = qHTS assay to identify small molecule antagonists of the sonic hedgehog signaling (Shh) pathway (AID 1259369; calls by dose curve; note: nearly all actives have a fitted effect of over 45% in size)
How it was run: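 NIH/3T3-derived Gli1-Luc reporter cells plated 4 h, dosed with compound, then stimulated with conditioned medium for 24 h at 37 C. Firefly luciferase luminescence read after 30 min with detection reagent at room temperature.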

[14] = target: Estrogen receptor beta (Homo sapiens) (UniProt Q92731); assay: qHTS assay to identify small molecule agonists of the estrogen receptor beta (ER-beta) signaling pathway (AID 1259377; active = well fitted activation curve with a large enough effect in the signal ratio in the repeat runs, not every such curve was filed as active; the % refers to the signal ratio)
Sequence of Estrogen receptor beta (Homo sapiens) (Q92731 whole entry, looked up): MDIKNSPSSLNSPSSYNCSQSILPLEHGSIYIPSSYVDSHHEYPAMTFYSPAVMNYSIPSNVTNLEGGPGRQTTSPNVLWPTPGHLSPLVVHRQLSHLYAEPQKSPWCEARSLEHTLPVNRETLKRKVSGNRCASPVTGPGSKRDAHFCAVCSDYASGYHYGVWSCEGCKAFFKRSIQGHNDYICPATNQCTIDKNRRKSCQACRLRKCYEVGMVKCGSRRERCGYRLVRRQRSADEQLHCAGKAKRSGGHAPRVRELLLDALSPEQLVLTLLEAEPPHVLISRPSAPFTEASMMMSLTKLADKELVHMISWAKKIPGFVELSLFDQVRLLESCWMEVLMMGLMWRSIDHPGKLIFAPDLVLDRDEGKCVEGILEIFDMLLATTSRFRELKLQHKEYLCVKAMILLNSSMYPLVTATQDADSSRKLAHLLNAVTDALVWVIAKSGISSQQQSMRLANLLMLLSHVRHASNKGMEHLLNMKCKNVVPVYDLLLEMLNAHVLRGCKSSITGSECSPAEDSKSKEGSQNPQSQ
How it was run: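 A UAS-controlled beta-lactamase reporter in ER-beta-UAS-bla HEK293T cells reports receptor activation. Compounds act for 16 hr at 37C in 2% charcoal-stripped serum, and a FRET substrate is read by fluorescence after 2 hours.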

[15] = qHTS assay to identify small molecule agonists of the androgen receptor (AR) signaling pathway in the presence of an antagonist - cell viability counter screen (AID 1259379);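 note: MDA-kb2 human breast cancer cells carrying an MMTV luciferase reporter; series mostly up to about 92 µM; nearly all actives have a fitted effect of over 25% in size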
How it was run: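 MDA-kb2 cells (MMTV-luciferase, AR/GR), 3,000/well, 5 h attachment, then 3.0 µM nilutamide (final) and compounds at 15 concentrations. Viability by CellTiter-Fluor fluorescence after 16 h at 37 °C, 0% CO2, in the reporter wells.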

[16] = qHTS assay to identify small molecule agonists of the estrogen receptor beta (ER-beta) signaling pathway - cell viability counter screen (AID 1259380); note: nearly all actives have a fitted effect of over 30% in size
How it was run: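 ER-beta-UAS-bla HEK293T cells in medium with 2% charcoal-stripped FBS, pre-incubated 6 hr, then treated 16 hr at 37C. Cytotoxicity read in the same wells by CellTiter-Glo luminescence after 30 min at room temperature.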

[17] = qHTS assay to identify small molecule phospholipidosis (PLD) inducers (AID 1259344; active = well fitted curve in the direction sought with a large enough effect; an effect the other way counts as inactive or inconclusive)
How it was run: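 HepG2 cells on collagen I, attached 4 h at 37 C, were co-treated with compound and LipidTOX Red dye for 24 h at 37 C, then fixed with paraformaldehyde plus Hoechst 33342 and imaged by high-content microscopy for phospholipid accumulation.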

[18] = qHTS assay to identify small molecule HDAC inhibitors (AID 1259364); note: top concentration of the series differs between compounds; nearly all actives have a fitted effect of over 45% in size
How it was run: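 Wild-type HCT-116 cells, plated overnight at 37 C, exposed to compounds 2 hr at 37 C; luminogenic HDAC-Glo substrate then added 30 min at room temperature. Luminescence reports relative endogenous class I/II HDAC activity.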

[19] = qHTS assay to identify small molecule HDAC inhibitors - cell viability counter screen (AID 1259365)
How it was run: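 Viability readout: CellTiter-Glo luminescence. Wild-type HCT-116 cells, 2hr compound treatment following overnight attachment at 37 C.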

[20] = target: Estrogen receptor beta (Homo sapiens) (UniProt Q92731); assay: qHTS assay to identify small molecule antagonists of the estrogen receptor beta (ER-beta) signaling pathway (AID 1259378; active = well fitted inhibition curve with a large enough effect in the signal ratio in the repeat runs, not every such curve was filed as active; the % refers to the signal ratio)
How it was run: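 ER-beta-UAS-bla HEK293T (GripTite) cells in 2% charcoal-stripped FBS medium were preincubated 6 hr at 37C, dosed with compound, then stimulated with 1 nM E2 (final) for 16 hr; beta-lactamase reporter read by B/G FRET fluorescence after 2 hr substrate loading.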

Measured: Potency

Cc1c(C(=O)c2c[nH]n(C)c2=O)ccc(S(C)(=O)=O)c1C1=NOCC1
not listed: [17] | [18] | [19] | [20]
inactive: all other assays above

CCC[C@@H]1C[C@@H](C(=O)N[C@@H]([C@H]2O[C@H](SC)[C@H](O)[C@@H](O)[C@H]2O)[C@@H](C)O)N(C)C1
not listed: [8]
inactive: all other assays above

O=C1NC(c2ccccc2)(c2ccccc2)C(=O)N1COP(=O)(O)O
not listed: [9] | [14] | [17] | [20]
inactive: all other assays above

CC(Oc1cc(Cl)ccc1Cl)C(=O)O (configuration not stated)
not listed: [9] | [17] | [20]
inactive: all other assays above

COC(=O)CCCCC(CCSS/C(CCO)=C(\C)N(C=O)Cc1cnc(C)nc1N)SC(C)=O (configuration not stated)
not listed: [14] | [17] | [20]
inactive: all other assays above

OCC1CCC(CO)CC1 (configuration not stated)
not listed: [16] | [17] | [19]
inactive: all other assays above

COc1cc(OC)nc(O[C@H](C(=O)O)C(OC)(c2ccccc2)c2ccccc2)n1
not listed: [16] | [17] | [19]
inactive: all other assays above

O=C(Cl)c1ccccc1[N+](=O)[O-]
not listed: [9] | [14] | [17]
inactive: all other assays above

CC(=O)CC(=O)OC(C)(C)C
not listed: [17] | [20]
inactive: all other assays above

COC(C)(OC)OC
not listed: [14] | [17] | [19] | [20]
inactive: all other assays above

O=C(NCN1CCOCC1)c1cnccn1
not listed: [11] | [14] | [20]
inactive: all other assays above

CC(=O)OC1CCCCC1C(C)(C)C (configuration not stated)
not listed: [17] | [19]
inactive: all other assays above

Cc1ccc(C(=O)O)cc1[N+](=O)[O-]
not listed: [14] | [17] | [18]
inactive: all other assays above

CC(S)C(C)S (configuration not stated)
not listed: [17]
inactive: all other assays above

CC(=O)CC(=O)Nc1ccc(C)cc1C
not listed: [9] | [13] | [16] | [17]
inactive: all other assays above
